TDP1 cell noCPT – qHTS for Inhibitors of human tyrosyl-DNA phosphodiesterase 1 (TDP1): qHTS in cells in absence of CPT | DT40 Tdp1-/- hTDP1 cells, no CPT, ATP luminescence, 48 h | Potency, µM (highest dose often 46.2 µM), inactives show top-dose activity change, negative = growth inhibition, actives largely listed as inhibitors | 420,000 tested, 15% active | AID 686978, 2013; also: potency is read from the fitted curve at half-maximal effect; nearly all actives have a fitted effect of over 55% in size
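Chicken DT40 Tdp1-/- cells stably complemented with human TDP1 were seeded at 400 cells/well with DMSO in place of 20 nM camptothecin. After compound pinning, cells grew at least 48 hr at 37 °C; viability read by CellTiter-Glo luminescence.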
DT40 TDP1 CPT – growth inhibition of DT40 Tdp1-/-;hTDP1 cells with camptothecin (screen for TDP1 inhibitors) | Potency, µM (top dose mostly 46.2 µM), for the others: top-dose activity change, negative = growth inhibition, usual class: inhibitors | 420,000 tested, 12% active | chicken DT40 Tdp1-/-;hTDP1 cells + 20 nM CPT, ATP luminescence, 48 h | AID 686979; also: potency is read from the fitted curve at half-maximal effect; nearly all actives have a fitted effect of over 55% in size
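Cell growth measured by CellTiter-Glo luminescence after a minimum 48 h, 37 C compound exposure with 20 nM CPT in Tdp1-knockout DT40 cells stably expressing hTDP1, seeded 400/well; qHTS titration format.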
IL-1B inflam inh – blocks inflammasome-driven IL-1 beta release. THP-1 LPS/ATP IL-1B secretion, AlphaLISA, 16 h; active compounds read low. activity change, % at 57.5 µM. 360,000 tested, 4.7% active. AID 743279; in the data active = activity change below about -50%; inconclusive = mostly about -30% to -49%
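THP-1 cells pretreated 1 hr with compounds (up to 57.5 uM final), then stimulated with LPS (250 ng/mL final) plus ATP (1.25 mM final); secreted IL-1B measured by AlphaLISA after 16 hr, decreased signal indicating inhibition.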
TDP1 block – inhibitors of human tyrosyl-DNA phosphodiesterase TDP1. AID 485290. Potency, µM (titrated, usually from 130 µM), for inactives: at the highest dose activity change, negative = inhibition, actives largely listed as inhibitors. recombinant TDP1, AlphaScreen DNA substrate cleavage. Q9NUW8. 350,000 tested, 0.28% active; also: potency is read from the fitted curve at half-maximal effect; nearly all actives have a fitted effect of over 40% in size
Target sequence (Q9NUW8 whole entry, looked up): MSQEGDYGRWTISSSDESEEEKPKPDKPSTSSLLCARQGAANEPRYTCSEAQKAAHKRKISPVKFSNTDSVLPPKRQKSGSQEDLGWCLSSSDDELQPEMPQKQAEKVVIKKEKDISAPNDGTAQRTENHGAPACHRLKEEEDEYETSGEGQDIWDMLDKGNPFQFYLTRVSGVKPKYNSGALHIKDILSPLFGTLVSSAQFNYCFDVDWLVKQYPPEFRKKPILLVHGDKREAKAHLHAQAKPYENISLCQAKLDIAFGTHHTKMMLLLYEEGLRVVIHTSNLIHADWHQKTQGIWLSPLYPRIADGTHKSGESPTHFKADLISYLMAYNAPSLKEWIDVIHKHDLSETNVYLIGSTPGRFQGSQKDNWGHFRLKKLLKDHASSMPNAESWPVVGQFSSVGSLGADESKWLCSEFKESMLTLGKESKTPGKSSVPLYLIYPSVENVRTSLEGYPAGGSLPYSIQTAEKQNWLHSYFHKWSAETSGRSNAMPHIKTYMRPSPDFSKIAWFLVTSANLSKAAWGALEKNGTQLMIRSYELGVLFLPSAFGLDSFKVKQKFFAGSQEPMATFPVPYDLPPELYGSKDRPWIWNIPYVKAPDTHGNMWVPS
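Steps: enzyme plus compound, 15 min RT; add biotin/phosphotyrosine-FITC oligonucleotide (15 nM final), react 5 min; add donor/acceptor beads (10 ug/ml final), 10 min; read AlphaScreen. Tdp1 at 1 nM final.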
Giardia killer – kills Giardia lamblia; Giardia lamblia trophozoite viability; activity change, % at 7.66 µM, hits read low; 340,000 tested, 0.15% active; in the data active = activity change below about -80%; inconclusive = between about -30% and that limit;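 also: parasites exposed to compound for two days anaerobically before the ATP read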
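Viability, read as ATP luminescence: trophozoites at 100 cells/well, compound added, 48 hrs anaerobic at 37 deg C, then 15-30 min room-temperature development before reading.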
ELG1 repair inh – blocks ELG1-dependent DNA repair in HEK293T cells. HEK293T ELG1-luciferase reporter, luminescence, 16 h; DNA damage induced by 5-fluorouridine. 330,000 tested, 2.3% active. Potency, µM (highest dose often 46.1 µM), for the others: top-dose activity change, negative = inhibition, hits mostly inhibitors; also: potency is read from the fitted curve at half-maximal effect; nearly all actives have a fitted effect of over 55% in size
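Cells (2,000 per well) received 5-fluorouridine plus test compound or DMSO and were incubated 16 hr at 37 °C, 5% CO2. Luciferase activity was read by luminescence 30 min after ONE-Glo addition; signal suppression marked inhibition of damage-induced ELG1 function.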
Numbers without * were called inactive; i = inactive; ? = inconclusive; . = not tested or not shown; [ ] = dose if it differs, or a comment. An excerpt weighted towards active compounds, which were near 19% of everything screened. Unless noted, calls follow the shape of the dose curve; as a rule, active = well fitted curve in the direction sought with a large enough effect; inconclusive = small, poorly fitted or top-dose-only effect, or another doubt; inactive = no such curve, though single readings can be large; an effect the other way counts as inactive or inconclusive. % is scaled to controls: 0 for no effect and ±100 for the full control effect.

SMILES | TDP1 cell noCPT | DT40 TDP1 CPT | IL-1B inflam inh | TDP1 block | Giardia killer | ELG1 repair inh
CC(C)=C1C2C=CC1C1C(=O)N(c3ccc4c(c3)OCO4)C(=O)C21 (stereo not given) | 21µM* | ? | 6 | 5% | 0 | 11%
COc1cc(OC)c(N(C)S(=O)(=O)c2cccc(C(=O)Nc3nccs3)c2)cc1Cl | 18µM* | ? | -14 | 0% | -24 | 23µM*
COc1cccc2sc(N(Cc3cccnc3)C(=O)c3ccc(S(=O)(=O)N(C)C)cc3)nc12 | ? | ? | . | 3% | . | .
Cc1onc(-c2c(Cl)cccc2Cl)c1C(=O)NN1CCCCCC1 | -29% | 9% | . | 0% | -8 | ?
CC(C)NC(=S)N/N=C/c1ccccc1[N+](=O)[O-] | ? | 5% | 19 | 5% | 11 | -17%
COCCn1c(SCc2ccc(OC)c(F)c2)nnc1-c1ccncc1 | -13% | -2% | -16 | 12% | -21 | -3%
O=C(Cn1cc(SCc2ccc(F)cc2)c2ccccc21)N1CCCCCC1 | ? | ? | . | -5% | . | .
COc1ccccc1CN(Cc1cccnc1)S(=O)(=O)c1ccc(-n2cnnn2)c(OC)c1 | 21µM* | -2% | -12 | . | -9 | -2%
NC(=O)c1ccc(NC(=O)CN2CCN(Cc3ccccc3)CC2)cc1 | 3% | 2% | -2 | . | -23 | 1%
COc1cc2nc(N3CCCN(C)CC3)nc(NC3CCNCC3)c2cc1OC | 13µM* | 11µM* | . | . | . | .
Nc1cc2nsnc2cc1Br | 5.8µM* | 5.8µM* | -4 | -6% | -8 | -2%
Cc1ccc(-c2nc(N)s[n+]2-c2ccccc2)cc1 | ? | ? | -5 | 8% | -3 | ?
CCn1c(=O)c2sccc2n(Cc2ccccc2)c1=O | -3% | -9% | 9 | 4% | 37 | -12%
Cc1c(C)n(CCc2ccccc2)c2ncnc(NCCCN(C)C)c12 | ? | ? | -72* | . | 11 | ?
CCN(CC)c1ccc(S(=O)(=O)N2CCCCC2)cc1NC(=O)C1CCC1 | ? | 18µM* | -18 | 0% | -18 | -1%
Cc1ccc(C)c(-n2nnc3ccccc3c2=O)c1 | ? | -18% | 26 | . | . | .
CCOC(=O)C1CCCN(C(=O)c2cc(Nc3ccc(OC)cc3)nc3ccccc23)C1 (stereo not given) | 15µM* | 21µM* | -1 | 6% | 0 | .
Cc1ccc(N2CC(C(=O)OCC(=O)Nc3ccccc3C)CC2=O)cc1 (stereo not given) | -7% | 2% | -5 | 0% | 5 | 24%
Cc1cc(C)c(OCC(=O)N(Cc2ccccc2)C2CCS(=O)(=O)C2)c(C)c1 (stereo not given) | -7% | -4% | -14 | -11% | 4 | -12%
CC(C)OCCCN1CN(S(=O)(=O)c2cccs2)c2nc3ccccc3nc21 | -24% | -14% | -28 | 10% | 10 | ?
Cc1ccc(NC(=O)Nc2ccc3c(c2)nc(C)n3C)cc1C | . | . | . | 7% | . | ?
CN(CC(=O)Nc1ccccc1Cl)C(=O)COC(=O)CCN1C(=O)C2CC=CCC2C1=O (stereo not given) | 3% | 6% | -7 | 0% | -6 | 24%
CCc1ccccc1N(C(C)=O)c1nc(CCl)cs1 | 23µM* | 15µM* | -15 | 6% | -12 | ?
Cc1ccccc1NS(=O)(=O)c1ccc2c3c(cccc13)C(=O)N2C | ? | ? | i | -7%[56.1 µM] | -10 | ?
C=CCSc1nc2ccccc2c(=O)n1C1CCOC(C)(C)C1 (stereo not given) | 23µM* | 16µM* | 49 | 0% | -4 | -7%
SMILES | TDP1 cell noCPT | DT40 TDP1 CPT | IL-1B inflam inh | TDP1 block | Giardia killer | ELG1 repair inh
O=C(Cc1cccc(NC(=O)C2CCCN(C(=O)C3CCCCC3)C2)c1)Nc1cccc(C(=O)N2CCOCC2)c1 (stereo not given) | -15% | -6% | 4 | . | 9 | .
COc1cc2c(cc1OC)CN(C(=O)c1ccc(N3CCCC3)c([N+](=O)[O-])c1)CC2 | 23µM* | 21µM* | -56* | . | -14 | ?
COc1cccc(-c2cc(C(=O)NN3CCOCC3)c3ccccc3n2)c1 | 4.6µM* | ? | 0 | 1% | -12 | -17%
CN(C)CCNC(=S)Nc1ccc(-c2nc3ccccc3[nH]2)cc1 | -5% | -3% | -9 | 3% | -26 | ?
Nc1nc(N)nc(-c2cc(F)ccc2O)n1 | ? | ? | -99* | -1% | 6 | -14%
CC(=O)Nc1ccccc1C(=O)C(=O)Nc1ccc(Cl)cc1 | -21% | -14% | 6 | 3% | -16 | ?
COc1ccc(-c2noc(CSc3nnc(Cc4ccccc4)n3-c3ccccc3)n2)cc1OC | 13µM* | 23µM* | . | 10% | . | .
COc1cc2c(cc1OC)C(C)N(C(=O)c1c(C)noc1C)CC2 (stereo not given) | 13µM* | ? | 4 | 0% | -11 | -8%
Cn1c(=O)c2cc(NC(=O)NCCc3ccccc3)ccc2n1Cc1ccccc1 | ? | -30% | 0 | . | . | .
Cc1ccc(-n2c(=O)c3ccc(C(=O)NCc4ccccc4Cl)cc3n(Cc3ccccc3F)c2=O)cc1 | 3% | -7% | . | 0% | . | .
Cc1ccc(C(=O)CSc2ncnc3sc4c(c23)CCCC4)cc1 | 21µM* | ? | -5 | -2% | -13 | 11%
CC(C)N(C(=O)[C@H]1C[C@H](CC(=O)NC(C)(C)C)C(=O)N2CCc3c([nH]c4cc(-c5ccco5)ccc34)[C@]12C)C(C)C | ? | ? | -67* | 5%[56.1 µM] | 7 | -18%
CCOc1ccc(OCC)c(NC(=O)C(NS(=O)(=O)c2cccs2)c2ccccc2)c1 (stereo not given) | ? | -22% | . | 3% | . | .
COc1ccc(-c2nc3ccccc3o2)cc1NC(=O)c1ccc(OCC(C)C)cc1 | ? | ? | . | 6% | . | .
COc1ccc(NS(=O)(=O)c2ccc(C)c(C(=O)NCC(c3ccco3)N3CCCCC3)c2)cc1 (stereo not given) | ? | ? | -6 | 1% | -9 | -1%
CCOc1nc(Nc2ccc(OC)c(Cl)c2)nc(OCC)n1 | ? | 18µM* | -3 | -2% | -11 | ?
CC(C)Nc1nc(NCCOc2ccccc2Cl)c2sc(-c3ccccc3)cc2n1 | 6.5µM* | 6.5µM* | -103* | . | . | .
Cc1ccc(Nc2nc(Nc3ccc(C)c(C)c3)nc(N3CCOCC3)n2)cc1C | 10µM* | 15µM* | . | . | . | .

From PubChem BioAssay
